Reference: PubChem BioAssay AID686978 (National Center for Advancing Translational Sciences (NCATS), 2013)
The campaign covered roughly 420,000 compounds. About 64,000 (15%) were called active. Not shown: some 27% with an inconclusive outcome. Not all results are given here. Values without a mark were called inactive. Calls follow the shape of the dose curve; as a rule, active = well fitted inhibition curve with a large enough effect; inconclusive = small, poorly fitted or top-dose-only effect; inactive = flat fitted curve, though single readings scatter.

Assay: qHTS for Inhibitors of human tyrosyl-DNA phosphodiesterase 1 (TDP1): qHTS in cells in absence of CPT; also: nearly all actives have a fitted effect of over 55% in size
Conditions: DT40 Tdp1-/- hTDP1 cells, no CPT, ATP luminescence, 48 h; activity change, negative = growth inhibition: at 46.2 µM (top of the series)
Outline: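 Growth of hTDP1-complemented DT40 Tdp1-knockout cells is measured by ATP luminescence after at least 48 hr compound exposure at 37 °C, with DMSO substituting for the 20 nM CPT used in the parallel screen.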
% is scaled to controls: 0 for no effect and ±100 for the full control effect; potency is read from the fitted curve at half-maximal effect.

| SMILES | activity change, negative = growth inhibition [%] | Potency |
| --- | --- | --- |
| CCn1c(/C=C/Nc2ccccc2)[n+](CC)c2ccc(C(=O)OCC(F)(F)F)cc21 | – | 14.6 µM (active) |
| Cc1ccc(C(=O)N/C(=C\c2ccco2)C(=O)N2CCSCC2)cc1C | 2.18 | – |
| Cc1ccc(C)c(S(=O)(=O)N2CCN(CC(=O)Nc3ccc([N+](=O)[O-])cc3)CC2)c1 | – | 16.4 µM (active) |
| Cc1cc2c(C)nc(N/N=C/c3ccccc3)nc2o1 | -27.5 | – |
| CCOC(=O)c1cc2c(=O)n3ccccc3nc2n(CCCOC)c1=NC(=O)C(C)Oc1ccccc1 (stereo not drawn) | -24.7 | – |
| CC1(C)NC(=O)N(CC(=O)Nc2cc(C(F)(F)F)cc(C(F)(F)F)c2)C1=O | 0.431 | – |
| COc1ccccc1CNC(=O)Cn1nc(C)c2nn(-c3ccc(Cl)cc3)c(C)c2c1=O | – | 23.1 µM (active) |
| Cc1onc(-c2c(F)cccc2Cl)c1C(=O)N(C)CC(=O)Nc1cccc(F)c1 | -0.215 | – |
| Cc1cccc(N2CCN(S(=O)(=O)c3ccc(-c4cc(C)no4)s3)CC2C)c1 (stereo not drawn) | 21.2 | – |
| COc1ccc(-n2nc(C(=O)NCC(=O)N3CCCCCC3)c3ccccc3c2=O)cc1Cl | – | 23.1 µM (active) |
| CC(C)n1c(-c2ccncc2)n[nH]c1=S | 1.02 | – |
| COc1ccccc1C(=O)Nn1cnnc1 | 3.96 | – |
| CN(C)c1ccc(/C=C2\NC(=S)N(Cc3ccccc3)C2=O)cc1 | – | 20.6 µM (active) |
| CCOc1ccc(N(CC(=O)OC)S(=O)(=O)c2c(C)noc2C)cc1 | -37.2 | – |
| COc1cc(C(=O)OCCCN2CCOCC2)cc(OC)c1OC | 11.1 | – |
| CCS(=O)(=O)C1=NSC2=NC(=O)/C(=C\c3cc(C)n(-c4cccc(OC)c4)c3C)C(=N)N21 | -2.54 | – |
| CCCCN(C)Cc1c(C)[nH]c2ccc(Cl)cc2c1=O | -8 | – |
| O=Cc1c(NCCc2cccc(F)c2)c2ccccc2[nH]c1=O | -6.03 | – |
| CCOCCCNC(=O)C(NC(=O)c1ccc(=O)[nH]c1)c1ccc(C)cc1 (stereo not drawn) | -13.8 | – |
| CC(Oc1ccc2ccccc2c1)C(=O)NNC(=S)NC(=O)c1ccco1 (stereo not drawn) | – | 16.4 µM (active) |
| CN1C(=O)C2(OCCCO2)c2cc(Cl)ccc21 | 7.23 | – |
| CN1CCN(C(CNS(=O)(=O)c2cccs2)c2cccnc2)CC1 (stereo not drawn) | 7.04 | – |
| COc1ccc(Br)cc1CN(C)C(=O)C1CC(=O)N(C2CCCC2)C1 (stereo not drawn) | – | 23.1 µM (active) |
| COCCN(CCOC)S(=O)(=O)c1ccc(C(=O)Nc2nc3c(s2)CCc2ccccc2-3)cc1 | – | 13 µM (active) |
| Cc1cc(=O)oc2c1ccc1ccccc12 | 10.2 | – |
| Cc1[nH]c2ccc(S(N)(=O)=O)cc2c1C | 1.87 | – |

| SMILES | activity change, negative = growth inhibition [%] | Potency |
| --- | --- | --- |
| CC(C)NC(=O)Nc1ccc2c(c1)C(=O)N([C@H](C)CO)C[C@H](C)[C@@H](CN(C)Cc1ccc(C(F)(F)F)cc1)OCCCC[C@@H](C)O2 | -20.4 | – |
| c1c2c(cc3sc(N4CCCCC4)nc13)OCCO2 | -22.8 | – |
| Cc1ccc(S(=O)(=O)N(Cc2cc3ccccc3[nH]c2=O)CC2CCCO2)cc1 (stereo not drawn) | -12.1 | – |
| COc1ccc(CNC(=O)c2ccc(-c3cccnc3)c3ccoc23)cc1OC | – | 18.4 µM (active) |
| CCCCSc1nnc2c(n1)OC=Nc1ccccc1-2 | -11.3 | – |
| CCOc1ccc(Cn2nnc(C(=O)Nc3ccc(OC)cc3OC)c2N)cc1 | -1.55 | – |
| Cc1noc(C)c1COC(=O)Cn1c(C)nc2ccccc21 | -5.16 | – |
| CC(=O)OCC(=O)[C@@]1(O)CCC2C3CCC4=CC(=O)CC[C@@]4(C)[C@]3(F)C(O)C[C@]21C (stereo partly drawn) | -2.28 | – |
| CCOC(=O)C1(Cc2ccc(O)cc2)NC(c2ccccc2F)C2C(=O)N(C)C(=O)C21 (stereo not drawn) | – | 20.6 µM (active) |
| O=C(NCCN1CCCC(O)C1)c1cc(COc2c(F)cccc2F)on1 (stereo not drawn) | 26.9 | – |
| CCOC(=O)C1=C(C)N=c2s/c(=C\C(=O)OC)c(=O)n2C1c1ccc(OC)cc1 (stereo not drawn) | -18.9 | – |
| COCCCNC(=O)CCc1nc2cccnc2n1Cc1ccc(OC)cc1 | -4.33 | – |
| O=S(=O)(Cc1nnnn1-c1ccc(Br)cc1)c1ccc(F)cc1 | -15.1 | – |
| COc1ccccc1CNC(=O)c1ccc(N(C)S(=O)(=O)c2ccc(C)cc2)cc1 | -10.4 | – |
| CC1(C(=O)NS(=O)(=O)c2ccccc2)CCN1C(=O)Cc1ccc(-c2ccccc2)cc1 (stereo not drawn) | -0.605 | – |
| Nc1nnnn1/N=C/c1cc([N+](=O)[O-])ccc1O | -19 | – |
| CCOC(=O)C1(Cc2cccc(OC)c2)CCN(C(C)COC)CC1 (stereo not drawn) | -60.7 | – |
| Cc1nn(Cc2ccccc2)c2c1C(c1ccccc1)C(C#N)=C(N)O2 (stereo not drawn) | – | 25.9 µM (active) |
| O=C(NCc1ccco1)c1ccc(CS(=O)(=O)Cc2ccc(F)cc2)o1 | -24.8 | – |
| CN1CCCN(C(=O)C2CCCCC2)CC1 | 8.41 | – |
| COc1ccc(-c2nc3n(c(=O)c2C#N)CCS3)c(OC)c1 | 9.93 | – |
| CCc1nc2cc(C(=O)NCC3CCS(=O)(=O)C3)cc(NC(=O)c3ccccc3OC)c2n1C (stereo not drawn) | -6.3 | – |
| COC(=O)c1ccc(COc2cc([N+](=O)[O-])cc3cccnc23)cc1 | 10.4 | – |
| O=C(CCc1ccccc1Cl)Nc1ccc(S(=O)(=O)Nc2nccs2)cc1 | -3.57 | – |
| CCC(=O)Nc1ccc(C(=O)Nc2cc(C)on2)cc1 | 2.69 | – |
| CN(CCc1ccccn1)C(=O)c1ccc(OC2CCN(Cc3ccccn3)CC2)cc1 | -9.13 | – |

| SMILES | activity change, negative = growth inhibition [%] | Potency |
| --- | --- | --- |
| O=C(COc1cccnc1[N+](=O)[O-])Nc1ccc(Cl)cc1F | -10.4 | – |
| C[C@@H]1CN([C@@H](C)CO)C(=O)c2cc(Br)cnc2O[C@@H]1CN(C)C(=O)C1CCCCC1 | -14.5 | – |
| Cc1cccc(-c2noc(-c3ccc(F)cc3)n2)c1 | 1.15 | – |
| Cc1cccc(C(=O)O)c1[N+](=O)[O-] | 2.96 | – |
| CCOC(=O)C(C)n1cnc2c(nnn2-c2ccc(F)cc2)c1=O (stereo not drawn) | -10.3 | – |
| Cc1ccc(S(=O)(=O)N(C)CC(=O)OCC(=O)Nc2ccccc2)cc1 | 35.2 | – |
| Cc1ccc(Nc2c3c(nc4ccccc24)CCC3)cc1 | – | 18.4 µM (active) |
| Cc1cccc(NC(=S)N2CCC(O)CC2)c1C | 3.36 | – |
| CCOC(=O)C1=C(C)NC(C)=C(C(=O)OCC)C1c1ccccn1 | 1.59 | – |
| CCOCCCN(C)C1CCN(C(=O)c2oc3ccccc3c2NC(=O)COc2cccc(C)c2)CC1 | 4.68 | – |
| COc1cccc(C(=O)N(Cc2cccc(Cl)c2)Cc2ccco2)c1 | – | 14.6 µM (active) |
| CN(C)N=Nc1ccc2nc[nH]c2c1 | -13.4 | – |
| CCOC(=O)N1CCC(NC(=O)c2cnn3ccccc23)CC1 | -5.98 | – |
| COc1cc(C2C3=C(CCCC3=O)OC3=C2C(=O)CCC3)ccc1OCC(=O)Nc1ccccc1 | -25.5 | – |
| COc1cc(OC)c2c(-c3cccc(-c4cccc(N)c4)c3)cc(=O)oc2c1 | – | 4.61 µM (active) |
| COc1ccc(/C=C/c2nnc(NC(=O)C(C)C)s2)cc1 | -19.3 | – |
| Cc1ccc2nc(S(=O)(=O)O)[nH]c2c1 | 4.87 | – |
| COc1ccc(NC(=O)CSc2nc(N)c(-c3ccccc3)c(=O)[nH]2)cc1 | 3.54 | – |
| COc1ccc(-c2csc(Nc3cccc(C)n3)n2)cc1OC | – | 25.9 µM (active) |
| O=S(=O)(Nc1ncnc2sccc12)c1cccc(F)c1 | -22.3 | – |
| CSCCC(Nc1ccc(S(=O)(=O)N2CCOCC2)cc1[N+](=O)[O-])C(=O)OCC(=O)N(C(C)C)C(C)C (stereo not drawn) | -4.59 | – |
| COc1cc(C2C3C(=O)N(c4ccccc4)C(=O)C3ON2c2ccccc2)ccc1O (stereo not drawn) | -5.92 | – |
| Cc1ccc(C(=O)N/C(=C\c2ccc(F)cc2)C(=O)NCCN2CCOCC2)cc1 | -6.92 | – |
| O=c1[nH]n(-c2ccc([N+](=O)[O-])cc2)c(=O)c2ccccc12 | 0.976 | – |
| CN(c1nc2ccccc2n2c(-c3ccco3)nnc12)S(=O)(=O)c1ccccc1 | -12.7 | – |
| Cc1ccc(S(=O)(=O)N2CCC(C(=O)NCC3CCCO3)CC2)cc1 (stereo not drawn) | 0.855 | – |

| SMILES | activity change, negative = growth inhibition [%] | Potency |
| --- | --- | --- |
| O=C(CSc1nnc2scc(-c3ccc(F)cc3)n12)NCc1ccco1 | -2.24 | – |
| CCc1ccc(-n2nnc(-c3nc(-c4ccccc4)no3)c2C)cc1 | 3.01 | – |
| CCOC(=O)c1c(-c2ccc(-c3ccccc3)cc2)csc1NC(=O)CCC(=O)O | 15.5 | – |
| COC(=O)c1ccc(NC(=O)C23CC4CC(C2)CC(n2cnc(Cl)n2)(C4)C3)cc1 | – | 16.4 µM (active) |
| O=[N+]([O-])c1cccc(C=NN=Cc2ccccc2O)c1 | -0.122 | – |
| CC(C)c1ccc(S(=O)(=O)N2CCC3(CC2)OCCO3)cc1 | -21.3 | – |
| CC(C)c1nc2cc(C(=O)NC(C)c3cnn(C)c3)ccc2o1 (stereo not drawn) | -0.753 | – |
| C=CCOc1cccc(CNn2cn[nH]c2=S)c1 | -18.6 | – |
| Cc1ccccc1-c1n[nH]c(=S)n1C | 16.2 | – |
| O=C(CSc1nnc(CNC(=O)c2ccc(F)cc2)o1)Nc1ccc2c(c1)OCO2 | -1.83 | – |
| Cc1ccc(S(=O)(=O)N(C)c2ccc(OCC(=O)NC3=NCCS3)cc2)cc1 | 1.46 | – |
| COc1ccc(-c2csc(NC3OC(=O)c4ccccc43)n2)cc1 (stereo not drawn) | – | 6.51 µM (active) |
| Cc1nc(C(F)(F)F)ccc1C(=O)N1CCC1(C)C(=O)NS(=O)(=O)c1ccccc1Cl (stereo not drawn) | 4.11 | – |
| O=S1(=O)CC(N2CCSCC2)CN1Cc1cn(Cc2cccc(Cl)c2)nn1 (stereo not drawn) | -18.3 | – |
| C=CC1C(OC2OC(CO)C(O)C(O)C2O)OC=C(C(=O)OC)C1CC1CC(=O)CC(CC(=O)CCc2ccc(O)cc2)O1 (stereo not drawn) | -16.7 | – |
| O=C(Cn1ccc2cc(S(=O)(=O)N3CCCC3)ccc21)NCc1ccccc1 | – | 9.2 µM (active) |
| Cc1cccc(C(=O)N2CCC(c3nc4ccccc4s3)CC2)c1 | -23.4 | – |
| CCOC(=O)c1ccccc1NC(=O)COC(=O)CCC(=O)N1CCOCC1 | -1.44 | – |
| C[n+]1ccc(C(=O)NCc2ccccc2)cc1 | 4.77 | – |
| Cc1ccc(NC(=O)Cn2c(C)csc2=O)cc1 | -14.9 | – |
| NS(=O)(=O)c1ccc(CNC(=S)NC(=O)c2ccco2)cc1 | -21.3 | – |
| COc1cc2c(cc1OC)C(/C=C/c1ccco1)=NCC2 | – | 13 µM (active) |
| COc1cc(OC)cc(-c2nc3nc(C)c(CCC(=O)Nc4ccc(C)cc4)c(C)n3n2)c1 | -28.1 | – |
| CCOCCCNC(=O)C(NC(=O)CNC(=O)c1ccccc1)c1ccc(OC)cc1 (stereo not drawn) | 4.34 | – |
| CCCCN(C)c1ccc([N+](=O)[O-])cc1 | -12.2 | – |
